# Measurements: the supplement of paper PMC6555819
# Columns and labels:
# Assay in all cases: PBM binding z-score (relative to random genomic background probes); higher = stronger binding; sequences stand for … in GC…GCGATTGACAGCGTAGAATGAAGG
# [1] = tested on: LXRa:RXRa (NR concentration 270 nM, RXRa partner concentration 90 nM)
# How it was run: (§1)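 Ligand-free nuclear receptor dimers were applied to custom Agilent 4×180K protein-binding microarrays whose double-stranded probes carried direct-repeat seeds, single-nucleotide variants, half-site ablations and random human genomic background sequences in 34-nt variable regions. Incubation lasted 1 h. Binding z-scores were computed against the random background probes from regression-normalized fluorescence.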
# [2] = tested on: LXRa homodimer (NR concentration 270 nM)
# How it was run: as §1
# [3] = tested on: LXRb homodimer (NR concentration 270 nM)
# How it was run: as §1
# [4] = tested on: PPARg:RXRa (NR concentration 180 nM, RXRa partner concentration 90 nM)
# How it was run: as §1
# [5] = tested on: PPARg:RXRa 270nM:90nM, anti-RXR (NR concentration 270 nM, RXRa partner concentration 90 nM)
# How it was run: as §1
# [6] = tested on: PPARg:RXRa 30nM:10nM, anti-RXR (NR concentration 30 nM, RXRa partner concentration 10 nM)
# How it was run: as §1
# [7] = tested on: PPARg:RXRa 90nM:30nM, anti-RXR (NR concentration 90 nM, RXRa partner concentration 30 nM)
# How it was run: as §1
# [8] = tested on: PPARg:RXRa DBDmut IVT, anti-RXR (DBD mutation: RXRa K156A/R161A, NR concentration 270 nM, RXRa partner concentration 90 nM)
# How it was run: as §1
# [9] = tested on: PPARa:RXRa (NR concentration 270 nM, RXRa partner concentration 90 nM)
# How it was run: as §1
sequence,measurement,setting,value
TCTAGTTGGTCACGGAGGGCACACACGACGGGTA,PBM binding z-score,[1],0.609
same,PBM binding z-score,[2],-0.107
same,PBM binding z-score,[3],0.00573
same,PBM binding z-score,[4],1.25
same,PBM binding z-score,[5],2.05
same,PBM binding z-score,[6],2.8
same,PBM binding z-score,[7],2.39
same,PBM binding z-score,[8],2.05
TGTCAAAGTTCAAAGGTGACGTAAGTATCCACAC,PBM binding z-score,[1],6.41
same,PBM binding z-score,[2],4.7
same,PBM binding z-score,[3],1.8
same,PBM binding z-score,[4],9.47
same,PBM binding z-score,[5],7.89
same,PBM binding z-score,[6],6.06
same,PBM binding z-score,[7],7.61
same,PBM binding z-score,[8],0.732
CCTACTGGGCCAAAGAGGTCATTGATGCCGATAA,PBM binding z-score,[1],3.88
same,PBM binding z-score,[2],2.87
same,PBM binding z-score,[3],-0.243
same,PBM binding z-score,[4],3.95
same,PBM binding z-score,[5],4.73
same,PBM binding z-score,[6],1.71
same,PBM binding z-score,[7],3.75
same,PBM binding z-score,[8],4.23
TATACAGGGTCAAAGGCCAAAGTACGAATGTCGA,PBM binding z-score,[1],6.59
same,PBM binding z-score,[2],3.06
same,PBM binding z-score,[3],2.44
same,PBM binding z-score,[4],9.55
same,PBM binding z-score,[5],7.98
same,PBM binding z-score,[6],7.57
same,PBM binding z-score,[7],8.54
same,PBM binding z-score,[8],2.77
CCAACTAGGTCAAAGGACAGTGAAAGGCGACGTA,PBM binding z-score,[1],2.56
same,PBM binding z-score,[2],0.453
same,PBM binding z-score,[3],0.227
same,PBM binding z-score,[4],9.64
same,PBM binding z-score,[5],8.24
same,PBM binding z-score,[6],6.76
same,PBM binding z-score,[7],8.84
same,PBM binding z-score,[8],7.57
CGAACTAGGTCATCCAGGACCGTGAATACATTGA,PBM binding z-score,[1],2.19
same,PBM binding z-score,[2],0.428
same,PBM binding z-score,[3],-0.349
same,PBM binding z-score,[4],7.13
same,PBM binding z-score,[5],6.1
same,PBM binding z-score,[6],3.53
same,PBM binding z-score,[7],5.78
same,PBM binding z-score,[8],8.24
CGTCTAAGGTCATAGGAGGTCAGTGAAGACAGAT,PBM binding z-score,[2],5.68
same,PBM binding z-score,[3],1.55
same,PBM binding z-score,[9],6.24
same,PBM binding z-score,[4],6.42
same,PBM binding z-score,[5],6.7
same,PBM binding z-score,[6],3.31
same,PBM binding z-score,[7],5.55
same,PBM binding z-score,[8],3.95
CAAACCAGGTCACAGAGGTCAAAGTCCGTGCGTA,PBM binding z-score,[1],6.8
same,PBM binding z-score,[2],7.74
same,PBM binding z-score,[3],2.6
same,PBM binding z-score,[4],8.73
same,PBM binding z-score,[5],7.69
same,PBM binding z-score,[6],5.28
same,PBM binding z-score,[7],7.12
same,PBM binding z-score,[8],6.56
ACTCGGAGGTCAAAGGTCAGAGCTACGCCAGTGA,PBM binding z-score,[2],5.1
same,PBM binding z-score,[3],2.98
same,PBM binding z-score,[5],9.47
same,PBM binding z-score,[6],9.38
same,PBM binding z-score,[7],10.2
same,PBM binding z-score,[8],4.46
CGTCCAAGGTCAAAGGTCATTGAAGAGATGACGG,PBM binding z-score,[2],6.32
same,PBM binding z-score,[3],3.11
same,PBM binding z-score,[5],10
same,PBM binding z-score,[6],9.22
same,PBM binding z-score,[7],11.6
same,PBM binding z-score,[8],4.6
